Laboratory results: PubChem BioAssay (Tox21)
Where “and” joins values, the source holds several entries; their conditions need not be identical. Equal entries are not always repeated. Records with an inconclusive call do not appear. Where a call stands in place of a potency, no number is given. Some structures have more than one record in an assay (separate samples or runs), and their calls can disagree. Calls of active or inactive are those of the source. Calls come from the whole dose curve; as a rule, active = well fitted curve in the direction sought with a large enough effect in the repeat runs; inconclusive = weak or mixed curves; inactive = no such curve, though single readings can be large; an effect the other way counts as inactive or inconclusive.
Potency is the fitted concentration of half-maximal effect.

System: not listed separately
Experiment: qHTS assay to identify small molecule antagonists of the estrogen receptor alpha (ER-alpha) signaling pathway using the BG1 cell line - cell viability counter screen (AID 743081);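 note: compound given together with 17beta-estradiol as the ER stimulus; nearly all actives have a fitted effect of over 45% in size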
Settings: BG1Luc4E2 viability, CellTiter-Fluor, 22 h; series mostly up to 70.3 µM
For C=CCOC(=O)CC(C)C, the Potency was “inactive”. In the case of Cc1c(N(C)C)c(=O)n(-c2ccccc2)n1C, the Potency is reported as “inactive”. In the case of Cc1cccc(Nc2cc(Cl)nc(SCC(=O)O)n2)c1C, the Potency is reported as “inactive”. For NC(=O)N/N=C/c1ccc([N+](=O)[O-])o1, the Potency was “inactive and 54.5 µM (active)”. With COc1cc2c(c(OC)c1OC)-c1ccc(OC)c(=O)cc1[C@@H](NC(C)=O)CC2 the Potency was “inactive”. With NC(=O)N1c2ccccc2C=Cc2ccccc21 the Potency was “inactive”. In the case of COc1ccccc1O, the Potency is reported as “inactive”. For C=C(C)OC(C)=O, the Potency was “inactive”. For COC1=CC(=O)C[C@@H](C)[C@]12Oc1c(Cl)c(OC)cc(OC)c1C2=O, the Potency was “inactive”. In the case of O=C(O)CN(CC(=O)O)CC(=O)O, the Potency is reported as “inactive”. With CCCCCCCCOc1ccc(C(=O)c2ccccc2)c(O)c1 the Potency was “inactive”. With COc1cc(O)c(C(=O)c2ccccc2)cc1S(=O)(=O)O the Potency was “inactive”. For Cc1cnc(NC(=O)C2=C(O)c3ccccc3S(=O)(=O)N2C)s1, the Potency was “inactive”. With c1ccc2[nH]c(-c3cscn3)nc2c1 the Potency was “inactive”. For CCn1cc(C(=O)O)c(=O)c2ccc(C)nc21, the Potency was “inactive”. With COCC(C)N (centres undefined) the Potency was “inactive”. For CC(=O)CCC(C)C, the Potency was “inactive”. For CCCCOCCOCCOC(C)=O, the Potency was “inactive”. With N[C@@H](Cc1c[nH]c2ccc(O)cc12)C(=O)O the Potency was “inactive”. For CC(=O)OC/C=C(C)/C=C/C=C(C)/C=C/C1=C(C)CCCC1(C)C, the Potency was “inactive”. With CC1=NN(c2ccccc2)C(=O)C1 the Potency was “inactive”. With CCCCOC(=O)CCCCCCCCC(=O)OCCCC the Potency was “inactive”. In the case of CC(=O)/C=C/C1=C(C)CCCC1(C)C, the Potency is reported as “inactive”. In the case of Cc1ccc(O)c(-n2nc3ccccc3n2)c1, the Potency is reported as “inactive”. With O=C(O)CCCCC1CCSS1 (centres undefined) the Potency was “inactive”. For OC[C@@H](O)[C@@H](O)[C@H](O)[C@H](O)CO, the Potency was “inactive”. For CC(C)(C)NCC(O)c1ccc(O)c(CO)c1 (centres undefined), the Potency was “inactive”. With CC(C)(C)CC(C)(C)c1ccc(O)c(-n2nc3ccccc3n2)c1 the Potency was “inactive”. For CN(C)C=O, the Potency was “inactive”. With CC1(C)O[C@@H]2[C@@H](CO[C@@]3(COS(N)(=O)=O)OC(C)(C)O[C@@H]23)O1 the Potency was “inactive”.

Biological target: Aromatase (Homo sapiens) (UniProt P11511)
Sequence (P11511 whole entry, looked up): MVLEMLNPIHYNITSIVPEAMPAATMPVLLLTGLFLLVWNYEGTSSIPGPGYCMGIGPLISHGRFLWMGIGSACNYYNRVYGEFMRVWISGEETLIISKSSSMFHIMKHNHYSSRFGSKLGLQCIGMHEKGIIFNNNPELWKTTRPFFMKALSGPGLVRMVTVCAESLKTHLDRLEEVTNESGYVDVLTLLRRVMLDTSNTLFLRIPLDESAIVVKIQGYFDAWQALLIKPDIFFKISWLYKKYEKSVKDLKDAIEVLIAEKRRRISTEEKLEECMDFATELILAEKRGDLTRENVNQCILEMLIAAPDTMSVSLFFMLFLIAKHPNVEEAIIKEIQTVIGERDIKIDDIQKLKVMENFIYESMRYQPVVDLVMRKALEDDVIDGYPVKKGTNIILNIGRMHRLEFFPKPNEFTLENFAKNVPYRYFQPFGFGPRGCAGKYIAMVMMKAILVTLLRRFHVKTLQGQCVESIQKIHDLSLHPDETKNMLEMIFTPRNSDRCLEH
Experiment: qHTS assay to identify aromatase inhibitors (AID 743083); note: nearly all actives have a fitted effect of over 55% in size
Settings: MCF-7 aro ERE, testosterone-driven ERE luciferase, 24 h; series mostly up to 70.3 µM
For C=CCOC(=O)CC(C)C, the Potency was “inactive”. For Cc1c(N(C)C)c(=O)n(-c2ccccc2)n1C, the Potency was “inactive”. For Cc1cccc(Nc2cc(Cl)nc(SCC(=O)O)n2)c1C, the Potency was “inactive”. In the case of NC(=O)N/N=C/c1ccc([N+](=O)[O-])o1, the Potency is reported as “inactive and 62.9 µM (active)”. In the case of COc1cc2c(c(OC)c1OC)-c1ccc(OC)c(=O)cc1[C@@H](NC(C)=O)CC2, the Potency is reported as “inactive”. In the case of NC(=O)N1c2ccccc2C=Cc2ccccc21, the Potency is reported as “inactive”. With COc1ccccc1O the Potency was “inactive”. In the case of C=C(C)OC(C)=O, the Potency is reported as “inactive”. For O=C(O)CN(CC(=O)O)CC(=O)O, the Potency was “inactive”. With CCCCCCCCOc1ccc(C(=O)c2ccccc2)c(O)c1 the Potency was “inactive”. With COc1cc(O)c(C(=O)c2ccccc2)cc1S(=O)(=O)O the Potency was “inactive”. In the case of Cc1cnc(NC(=O)C2=C(O)c3ccccc3S(=O)(=O)N2C)s1, the Potency is reported as “inactive”. For c1ccc2[nH]c(-c3cscn3)nc2c1, the Potency was “inactive”. In the case of CCn1cc(C(=O)O)c(=O)c2ccc(C)nc21, the Potency is reported as “inactive”. With COCC(C)N (centres undefined) the Potency was “inactive”. With CC(=O)CCC(C)C the Potency was “inactive”. For CCCCOCCOCCOC(C)=O, the Potency was “inactive”. For N[C@@H](Cc1c[nH]c2ccc(O)cc12)C(=O)O, the Potency was “inactive”. For CC(=O)OC/C=C(C)/C=C/C=C(C)/C=C/C1=C(C)CCCC1(C)C, the Potency was “inactive”. In the case of CC1=NN(c2ccccc2)C(=O)C1, the Potency is reported as “inactive”. For CCCCOC(=O)CCCCCCCCC(=O)OCCCC, the Potency was “inactive”. For CC(=O)/C=C/C1=C(C)CCCC1(C)C, the Potency was “inactive”. With Cc1ccc(O)c(-n2nc3ccccc3n2)c1 the Potency was “inactive”. In the case of O=C(O)CCCCC1CCSS1 (centres undefined), the Potency is reported as “inactive”. For OC[C@@H](O)[C@@H](O)[C@H](O)[C@H](O)CO, the Potency was “inactive”. In the case of CC(C)(C)NCC(O)c1ccc(O)c(CO)c1 (centres undefined), the Potency is reported as “inactive”. With CC(C)(C)CC(C)(C)c1ccc(O)c(-n2nc3ccccc3n2)c1 the Potency was “inactive”. With CN(C)C=O the Potency was “inactive”. For CC1(C)O[C@@H]2[C@@H](CO[C@@]3(COS(N)(=O)=O)OC(C)(C)O[C@@H]23)O1, the Potency was “inactive”.

System: not listed separately
Experiment: qHTS assay to identify aromatase inhibitors - cell viability counter screen (AID 743084);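 note: cells stimulated with testosterone during compound exposure; nearly all actives have a fitted effect of over 55% in size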
Settings: MCF-7 aro ERE viability, CellTiter-Fluor, 24 h; series mostly up to 70.3 µM
In the case of C=CCOC(=O)CC(C)C, the Potency is reported as “inactive”. With Cc1c(N(C)C)c(=O)n(-c2ccccc2)n1C the Potency was “inactive”. With Cc1cccc(Nc2cc(Cl)nc(SCC(=O)O)n2)c1C the Potency was “inactive”. With NC(=O)N/N=C/c1ccc([N+](=O)[O-])o1 the Potency was “inactive”. With COc1cc2c(c(OC)c1OC)-c1ccc(OC)c(=O)cc1[C@@H](NC(C)=O)CC2 the Potency was “inactive”. With NC(=O)N1c2ccccc2C=Cc2ccccc21 the Potency was “inactive”. With COc1ccccc1O the Potency was “inactive”. For C=C(C)OC(C)=O, the Potency was “inactive”. In the case of COC1=CC(=O)C[C@@H](C)[C@]12Oc1c(Cl)c(OC)cc(OC)c1C2=O, the Potency is reported as “inactive”. With O=C(O)CN(CC(=O)O)CC(=O)O the Potency was “inactive”. With CCCCCCCCOc1ccc(C(=O)c2ccccc2)c(O)c1 the Potency was “inactive”. In the case of COc1cc(O)c(C(=O)c2ccccc2)cc1S(=O)(=O)O, the Potency is reported as “inactive”. For Cc1cnc(NC(=O)C2=C(O)c3ccccc3S(=O)(=O)N2C)s1, the Potency was “inactive”. For c1ccc2[nH]c(-c3cscn3)nc2c1, the Potency was “inactive”. For CCn1cc(C(=O)O)c(=O)c2ccc(C)nc21, the Potency was “inactive”. With COCC(C)N (centres undefined) the Potency was “inactive”. For CC(=O)CCC(C)C, the Potency was “inactive”. With CCCCOCCOCCOC(C)=O the Potency was “inactive”. With N[C@@H](Cc1c[nH]c2ccc(O)cc12)C(=O)O the Potency was “inactive”. With CC(=O)OC/C=C(C)/C=C/C=C(C)/C=C/C1=C(C)CCCC1(C)C the Potency was “inactive and 66.9 µM (active) and 61.1 µM (active)”. With CC1=NN(c2ccccc2)C(=O)C1 the Potency was “inactive”. For CCCCOC(=O)CCCCCCCCC(=O)OCCCC, the Potency was “inactive”. With CC(=O)/C=C/C1=C(C)CCCC1(C)C the Potency was “inactive”. In the case of Cc1ccc(O)c(-n2nc3ccccc3n2)c1, the Potency is reported as “inactive”. For O=C(O)CCCCC1CCSS1 (centres undefined), the Potency was “inactive”. In the case of OC[C@@H](O)[C@@H](O)[C@H](O)[C@H](O)CO, the Potency is reported as “inactive”. In the case of CC(C)(C)NCC(O)c1ccc(O)c(CO)c1 (centres undefined), the Potency is reported as “inactive”. With CC(C)(C)CC(C)(C)c1ccc(O)c(-n2nc3ccccc3n2)c1 the Potency was “inactive”. In the case of CN(C)C=O, the Potency is reported as “inactive”. With CC1(C)O[C@@H]2[C@@H](CO[C@@]3(COS(N)(=O)=O)OC(C)(C)O[C@@H]23)O1 the Potency was “inactive”.
